We go through 57 molecules from PubChem BioAssay AID504329 (Southern Research Specialized Biocontainment Screening …, 2011).

Molecules are shown by their SMILES. Hit rate of the full screen: of about 340,000 compounds, about 1,000 (0.29%) were called active. The list is a sample of the results. Results with a measured potency or affinity are listed apart. Values without a mark were called inactive. Rule as the data show it: inconclusive = inhibition above about 27% without an active follow-up result; inactive = below that.

The nature of the assay: H1N1 influenza NS1A inhibitors, functional cell based assay (AID 504329). The settings on record: percent inhibition, at 12.5 µM, stronger effect = higher value.
As usually defined, the inhibition is the drop in the measured response relative to a control, in per cent. As for `CCn1c(SCC(=O)NC(C)c2ccccc2)nc2ccccc21` (configuration not stated), the inhibition is 6.4%.
The result for `COc1ccc(C(C)(C)C)cc1NC(=O)COC(=O)CSCc1c(C)noc1C` reads 12.6%; that for `COC(=O)C1=C(C(=O)OC)SC(=C2C(=S)C(C)(C)N(C(=O)C(C)C)c3ccccc32)S1`, 26.5%; that for `COC(=O)C1=C(C(=O)OC)SC(=C2C(=S)C(C)(C)N(C(=O)CC(C)C)c3ccccc32)S1`, 18.9%.
As for `CC(=O)C1=C(C)N(Cc2ccccc2)C(=O)N[C@H]1c1cccc(F)c1`, the inhibition was -6.27%.
As for `CC(C)=C(NC(=O)c1ccccc1)C(=O)Nc1ccc(C(=O)O)cc1`, the figure is -12.3%.
The result for `O=C1C=C(O)c2cccc(O)c2C1=O` reads 3.19%.
With `O=C1C(=O)c2c(ccc3ccccc23)-c2ccccc21`, the inhibition was 0.1%.
The result for `CC(=O)c1ccc(S(=O)(=O)N(CCCO)Cc2cc3cc4c(cc3[nH]c2=O)OCCO4)cc1` reads -6.83%; that for `COCCNC(=S)Nc1ccc2nc(N3CCN(C)CC3)cc(C)c2c1`, 8.16%; that for `O=C(CNS(=O)(=O)c1ccccc1)Nc1ccccc1Br`, -10.4%.
For `Cc1c(NC(=S)N/N=C/c2cc([N+](=O)[O-])ccc2O)c(=O)n(-c2ccccc2)n1C`, the inhibition is 2.17%.
Consider `Cc1c(NC(=S)N/N=C/c2ccc(Br)cc2)c(=O)n(-c2ccccc2)n1C`, for which the inhibition was 0.4%.
For `Cc1c(NC(=S)N/N=C/C=C/c2ccc([N+](=O)[O-])cc2)c(=O)n(-c2ccccc2)n1C`, the inhibition is 1.25%.
On to `Cc1c(NC(=S)N/N=C/c2ccc(O)cc2)c(=O)n(-c2ccccc2)n1C`, for which the inhibition was -9.33%.
The result for `CCCOc1ccc(/C=N/NC(=O)CSCc2ccc([N+](=O)[O-])cc2)cc1OCC` reads -9.68%; that for `CC(C)CN(C(=O)C1CCCO1)C1CCS(=O)(=O)C1` (configuration not stated), -6.34%; that for `O=C(Oc1coc(CSc2ncccn2)cc1=O)c1cccs1`, -4.51%.
Turning to `COC(=O)C1=C(CSc2nccn2C)NC(=O)NC1c1cc(C)ccc1C` (configuration not stated), the inhibition was 1.93%.
The result for `Cc1c(OC(C)C(=O)NCc2ccccn2)ccc2c3c(c(=O)oc12)CCCC3` (configuration not stated) reads -4.86%.
The result for `C=CCOc1ccc(/C=N/NC(=O)CC(=O)NC2CCCCC2)cc1` reads 6.03%; that for `CC1(C(=O)Nc2nc3ccc(S(C)(=O)=O)cc3s2)CC1(Cl)Cl` (configuration not stated), 5.4%; that for `O=C(O)c1ccc(N=N/C(=N\Nc2ccc(C(=O)O)cc2)c2ccccc2)cc1`, 15.3%.
For `O=C(O)c1cccc(NN=C2c3ccccc3-c3ccccc32)c1`, the inhibition was 10.1%.
`CC(=O)c1cccc(NC(=O)CN2C(=O)NC(C)(c3ccc4c(c3)OCCCO4)C2=O)c1` (configuration not stated): the inhibition is 2.48%.
As for `COc1ccccc1CNC(=O)Cn1cc([N+](=O)[O-])ccc1=O`, the figure is -14%; as for `c1ccc(Nc2nc(-c3ccccn3)cs2)cc1`, 8.8%; as for `Cc1cccnc1Nc1nc(-c2ccc(O)cc2)cs1`, 5.7%.
On to `Cc1cccc(Nc2nc(-c3cccs3)cs2)n1`, for which the inhibition was 8.74%.
The result for `Cc1cccnc1Nc1nc(-c2ccccc2)cs1` reads -4.02%; that for `CCCc1nnc(NC(=O)CCC(=O)N2CCN(CCOC(c3ccccc3)c3ccccc3)CC2)s1`, 0.42%; that for `O=CNCC(=O)NC1CCCCCC1`, -2.65%.
As for `Cc1ccc(OCC(=O)N/N=C/c2cccnc2)cc1C`, the figure is -11%.
On to `O=C1NC(=O)C(CC(=O)N(c2ccccc2)C2(C(=O)NC3CCCC3)CCCCC2)N1` (configuration not stated), for which the inhibition is -0.63%.
On to `CC(Oc1ccc(Cl)cc1Cl)C(=O)Nc1ccc(N2CCN(C)CC2)cc1` (configuration not stated), for which the inhibition is 9.83%.
For `CCN1CCN(C2=C(NS(=O)(=O)c3ccc(C)cc3)C(=O)c3ccccc3C2=O)CC1`, the inhibition is 10.6%.
The result for `Cc1ccc(S(=O)(=O)NCC(=O)N2CCN(c3ccccc3F)CC2)cc1` reads 11.9%; that for `CCN1CCN(C2=C(NS(=O)(=O)c3ccccc3)C(=O)c3ccccc3C2=O)CC1`, -3.88%; that for `Cc1ccc(S(=O)(=O)Nc2nc3ccccc3nc2N2CCN(c3ccccc3F)CC2)cc1`, -0.57%.
On to `Cc1ccc(S(=O)(=O)CC(=O)N2CCN(c3ccccc3F)CC2)cc1`, for which the inhibition is 2.84%.
The result for `CC(=O)Nc1ccc(S(=O)(=O)NC2=C(N3CCN(Cc4ccccc4)CC3)C(=O)c3ccccc3C2=O)cc1` reads 12.6%.
As for `CCOC(=O)N1CCN(C2=C(NS(=O)(=O)c3ccccc3)C(=O)c3ccccc3C2=O)CC1`, the figure is 18.6%; as for `CCOC(=O)N1CCN(C2=C(NS(=O)(=O)c3ccc(NC(C)=O)cc3)C(=O)c3ccccc3C2=O)CC1`, 12.4%; as for `CC(C)(C)NC(=O)C12CC3CC(CC(Cl)(C3)C1)C2`, 1.34%.
For the molecule `O=C(COC(=O)c1ccc(Br)c(S(=O)(=O)N2CCOCC2)c1)NC1CC1`, the inhibition was -5.17%.
The result for `CCOC(=O)c1cc(S(=O)(=O)NC2CCC(C)CC2)cn1C` (configuration not stated) reads -6.39%.
As to `CCCOc1ccc(NC(=O)C(=O)NCCCn2ccnc2)cc1`, the inhibition was -6.26%.
As to `Cc1cccc(Oc2cnn(C(C)(C)C)c(=O)c2Cl)c1`, the inhibition was -1.49%.
Take `CC(=O)OCCNc1cc(Sc2nc3ccccc3[nH]2)c2nonc2c1[N+](=O)[O-]`: the inhibition is -9.31%.
As for `CCOC(=O)c1c(C)nc2c(c1-c1ccccc1)C(=O)c1ccccc1-2`, the inhibition was -17.6%.
For the molecule `CCOC(=O)N1CCN(c2ccccc2O)CC1`, the inhibition was -11.3%.
As for `CN1CCN(c2ccc(Cl)cc2NC(=O)CC2OC(=O)c3ccccc32)CC1` (configuration not stated), the figure is -6.08%; as for `O=C1c2ccccc2-c2c1cccc2C(=O)N1CCN(C(=O)c2ccco2)CC1`, 0.55%; as for `O=C(O)CCCNc1cc(N2CCN(C(=O)c3ccco3)CC2)c2noc3c2c1C(=O)c1ccccc1-3`, 25.1%.
`CCOC(=O)c1c(C)oc2c1C(=O)c1ccccc1C2=O`: the inhibition was 15.3%.
The result for `CCOC(=O)N1CCN(c2cc(NCCO)c([N+](=O)[O-])c3nonc23)CC1` reads -0.42%.
As for `CCOC(=O)CC(=O)CSc1nc(C)nc2c1oc1ccccc12`, the inhibition was 2.82%.
